Assay results as given in PubChem BioAssay (NCATS).
Records with an inconclusive call do not appear. Activity calls are given as the source filed them. Unless noted, the call rests on the fitted dose curve; in most records, active means well fitted curve in either direction with a large enough effect (not every such curve was filed as active); inconclusive means small, poorly fitted or top-dose-only effect, or another doubt; inactive means flat fitted curve, though single readings scatter.

What was measured:
[1] = biological target: Lysosomal acid glucosylceramidase (Homo sapiens) (UniProt P04062); assay: Glucocerebrosidase-p2 (AID 348; in the data active means potency below about 10 µM; further: potency means the concentration at half of the fitted maximal effect); settings: purified GBA, blue fluorogenic substrate, 40 min
Lysosomal acid glucosylceramidase (Homo sapiens), sequence (P04062 whole entry, looked up): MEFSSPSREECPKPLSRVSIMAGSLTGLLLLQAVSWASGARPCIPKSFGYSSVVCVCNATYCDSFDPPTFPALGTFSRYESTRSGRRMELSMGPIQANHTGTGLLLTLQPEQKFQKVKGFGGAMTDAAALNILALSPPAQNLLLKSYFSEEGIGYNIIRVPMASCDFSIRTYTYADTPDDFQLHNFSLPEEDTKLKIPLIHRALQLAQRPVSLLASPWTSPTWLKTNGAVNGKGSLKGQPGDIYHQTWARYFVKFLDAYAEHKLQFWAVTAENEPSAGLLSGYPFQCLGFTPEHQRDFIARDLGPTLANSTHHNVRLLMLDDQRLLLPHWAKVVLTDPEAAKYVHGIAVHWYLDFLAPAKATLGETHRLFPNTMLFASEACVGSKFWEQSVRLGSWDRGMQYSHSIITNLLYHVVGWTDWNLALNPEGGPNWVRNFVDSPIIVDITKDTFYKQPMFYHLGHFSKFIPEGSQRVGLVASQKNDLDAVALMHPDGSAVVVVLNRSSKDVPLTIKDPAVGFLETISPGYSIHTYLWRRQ
How it was run: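 Normal human glucocerebrosidase (0.2 nM) with blue fluorogenic substrate (80 uM final) in citrate/phosphate pH 5.9 with 10mM sodium taurocholate, 0.01% tween-20; 40 min RT, NaOH/glycine stop; fluorescence Ex 365/Em 440; AC50 from a titration from 0.6 nM upwards.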

[2] = AP1 Signaling Pathway (AID 357); settings: ME-180 AP-1-bla reporter, EGF-induced, beta-lactamase ratio, 5 h; at 7.69 µM (top of the series) unless noted; further: on the % scale 0 is the no-effect control and ±100 the full control effect
How it was run: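 Beta-lactamase reporter under AP-1 response element, ME-180 background. Stimulus: EC50 EGF. Compound exposure 5 h, 37 °C. Detection: CCF4, 2.5 h RT, 460/530 nm. Values: AC50 from titration.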

[3] = biological target: Cytochrome P450 1A2 (Homo sapiens) (UniProt P05177); assay: p450-cyp1a2 (AID 410; calls by dose curve; further: potency means the concentration at half of the fitted maximal effect;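 on activity change, negative = inhibition: -100% = full effect of reference inhibitor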); settings: recombinant CYP1A2, luciferin-ME demethylation, luminescence; series mostly up to 11.4 µM
Cytochrome P450 1A2 (Homo sapiens), sequence (P05177 whole entry, looked up): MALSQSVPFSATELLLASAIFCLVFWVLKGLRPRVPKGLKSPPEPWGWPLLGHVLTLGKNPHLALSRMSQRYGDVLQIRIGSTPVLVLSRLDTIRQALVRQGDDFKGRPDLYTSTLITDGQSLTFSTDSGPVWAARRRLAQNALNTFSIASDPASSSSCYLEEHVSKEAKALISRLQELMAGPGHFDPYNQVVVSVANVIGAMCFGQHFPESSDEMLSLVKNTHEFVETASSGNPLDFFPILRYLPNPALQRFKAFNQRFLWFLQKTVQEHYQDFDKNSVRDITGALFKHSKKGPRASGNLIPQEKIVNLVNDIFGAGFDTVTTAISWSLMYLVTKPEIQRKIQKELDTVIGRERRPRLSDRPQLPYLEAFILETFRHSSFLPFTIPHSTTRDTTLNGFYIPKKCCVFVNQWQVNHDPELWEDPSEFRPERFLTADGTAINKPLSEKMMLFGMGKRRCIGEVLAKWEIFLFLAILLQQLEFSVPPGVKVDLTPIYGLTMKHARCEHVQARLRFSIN
How it was run: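 Luminescent demethylation readout: Luciferin-ME (100uM, equal to Km) turned over by 20nM CYP1A2 for 60 min at room temperature after NADPH regeneration addition, following 10 min compound preincubation. Normalization used 57 uM furafylline as full inhibition.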

[4] = NFAT Signaling Pathway (AID 444); settings: Jurkat NFAT-bla M1, carbachol, beta-lactamase ratio, 5 h; at 7.69 µM (top of the series) unless noted;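 further: carbachol stimulus at about its EC50 of 1 µM final; on the % scale 0 is the no-effect control and ±100 the full control effect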
How it was run: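 Jurkat cells carrying an NFAT-driven β-lactamase reporter and co-transfected muscarinic M1 receptor were treated with compound plus carbachol (1 uM final, an EC50 level) for 5 h at 37 °C. CCF4 loading followed for 1 h at RT; 460/530 nm ratio gave %activity.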

[5] = Stat Signaling Pathway (AID 446); settings: ME-180 SIE beta-lactamase reporter, IL-6 stimulated, 5 h; at 7.69 µM (top of the series) unless noted;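 further: ME-180 cervical cancer cells given 40 pM IL-6 alongside compound; SIE-controlled beta-lactamase reporter measured as 460/530 nm FRET emission ratio; on the % scale 0 is the no-effect control and ±100 the full control effect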
How it was run: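 Emission at 460 and 530 nm (excitation 405 nm) reports SIE-controlled beta-lactamase in ME-180 cells. Cells received compound with 40 pM IL-6 for 5 hrs at 37 C; data scaled between 300 pM IL-6 and 125 nM JAK-inhibitor controls.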

[6] = biological target: Glucocorticoid receptor (Homo sapiens) (UniProt P04150); assay: GR-GFP Redistribution (AID 450;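 active means compounds whose dose series gives a full or clear partial fitted curve of increased nuclear translocation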; further: potency means the concentration at half of the fitted maximal effect); settings: U2OS GR-GFP nuclear translocation, laser cytometry, 2 h
Glucocorticoid receptor (Homo sapiens), sequence (P04150 whole entry, looked up, the tested form may be a part): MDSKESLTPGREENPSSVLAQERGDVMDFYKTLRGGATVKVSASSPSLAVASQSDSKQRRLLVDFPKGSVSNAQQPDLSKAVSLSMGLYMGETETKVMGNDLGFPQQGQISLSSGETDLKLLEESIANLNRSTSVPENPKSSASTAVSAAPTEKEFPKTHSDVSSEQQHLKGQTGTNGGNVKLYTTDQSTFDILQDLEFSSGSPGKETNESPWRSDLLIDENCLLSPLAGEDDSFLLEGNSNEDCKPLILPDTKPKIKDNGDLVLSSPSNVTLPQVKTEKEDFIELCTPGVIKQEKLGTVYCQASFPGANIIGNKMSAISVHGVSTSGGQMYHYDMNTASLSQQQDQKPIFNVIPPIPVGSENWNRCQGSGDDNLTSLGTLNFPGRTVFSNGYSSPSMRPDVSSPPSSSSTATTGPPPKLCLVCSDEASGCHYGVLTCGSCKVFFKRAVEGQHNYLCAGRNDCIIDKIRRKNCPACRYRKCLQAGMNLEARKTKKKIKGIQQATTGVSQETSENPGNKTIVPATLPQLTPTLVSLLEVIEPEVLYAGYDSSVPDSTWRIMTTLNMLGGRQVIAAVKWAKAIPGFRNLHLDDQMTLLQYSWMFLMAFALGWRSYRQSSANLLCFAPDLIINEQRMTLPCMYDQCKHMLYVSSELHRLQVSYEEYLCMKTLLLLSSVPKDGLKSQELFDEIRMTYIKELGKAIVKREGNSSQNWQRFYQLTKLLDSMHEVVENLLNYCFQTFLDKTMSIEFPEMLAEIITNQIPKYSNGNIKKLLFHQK

[7] = biological target: Glucocorticoid receptor (Homo sapiens) (UniProt P04150); assay: GR-EFC Redistribution (AID 451; calls by dose curve; further: potency means the concentration at half of the fitted maximal effect); settings: CHO-K1 GR-EFC translocation, beta-gal luminescence, 2 h
How it was run: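 CHO-K1 cells stably expressing nuclear-localized β-gal enzyme acceptor and GR fused C-terminally to the enzyme donor fragment; ligand-driven nuclear translocation restores β-gal by complementation. Compounds titrated up to 46 uM final, 2 h at 37 °C; luminescence read.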

[8] = biological target: Mitogen-activated protein kinase 10 (Mus musculus) (UniProt Q61831); assay: JNK3 AlphaScreen Assay (AID 530); settings: JNK3 lysate, c-Jun phosphorylation; series mostly up to 11.4 µM;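 further: kinase came from lysate of stimulated human HepG2 cells; signal reports phosphorylation of biotinylated GST-cJun 1-79 at Ser73 with 10 µM ATP; on the % scale 0 is the no-effect control and ±100 the full control effect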
How it was run: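 Phosphorylation of biotinylated GST-cJun(1-79) at Ser73 is measured by AlphaScreen proximity luminescence. Enzyme is JNK3 in HepG2 lysates activated with interleukin-1beta and tumor necrosis factor alpha; ATP is 10 uM final.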

[9] = biological target: 3',5'-cyclic-AMP phosphodiesterase 4B (Homo sapiens) (UniProt Q07343); assay: qHTS Assay for Inhibitors of PDE-IV (AID 607; active means well fitted activation curve with a large enough effect in the main read-out, with a control signal flat, not every such curve was filed as active; further: % of control where 0% means no effect); settings: HEK293 ACTOne CNG channel cells, membrane potential fluorescence; series mostly up to 22.9 µM
3',5'-cyclic-AMP phosphodiesterase 4B (Homo sapiens), sequence (Q07343 whole entry, looked up): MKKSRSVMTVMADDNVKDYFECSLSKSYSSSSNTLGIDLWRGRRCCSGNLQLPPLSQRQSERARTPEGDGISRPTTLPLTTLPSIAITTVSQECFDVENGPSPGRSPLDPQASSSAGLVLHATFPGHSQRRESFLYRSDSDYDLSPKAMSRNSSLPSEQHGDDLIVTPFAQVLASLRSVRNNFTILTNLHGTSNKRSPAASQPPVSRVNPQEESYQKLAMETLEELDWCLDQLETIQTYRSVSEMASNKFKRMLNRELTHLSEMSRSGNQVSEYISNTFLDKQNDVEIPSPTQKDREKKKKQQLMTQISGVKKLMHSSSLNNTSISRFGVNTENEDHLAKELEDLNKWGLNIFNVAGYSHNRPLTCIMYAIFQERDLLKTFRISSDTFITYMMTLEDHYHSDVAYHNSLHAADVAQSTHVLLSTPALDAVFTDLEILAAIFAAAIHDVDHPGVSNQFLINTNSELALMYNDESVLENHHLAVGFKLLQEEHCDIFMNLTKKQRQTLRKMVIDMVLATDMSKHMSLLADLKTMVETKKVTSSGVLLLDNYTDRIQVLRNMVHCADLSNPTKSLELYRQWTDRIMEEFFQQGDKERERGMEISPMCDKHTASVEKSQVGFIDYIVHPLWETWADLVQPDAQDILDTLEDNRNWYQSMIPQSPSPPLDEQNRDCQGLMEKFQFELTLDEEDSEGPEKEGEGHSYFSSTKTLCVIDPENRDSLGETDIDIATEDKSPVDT
How it was run: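 The readout is membrane depolarisation from a cAMP-sensing CNG channel, detected with a potential dye at ex 535/em 590. Cells were HEK293-derived (endogenous PDE-IV) at 1000 cells/well, titrated up to 22.9 uM final.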

[10] = biological target: Cytochrome P450 2D6 (Homo sapiens) (UniProt P10635); assay: qHTS Assay for Inhibitors and Substrates of Cytochrome P450 2D6 (AID 891; active means well fitted curve in the direction sought with a large enough effect; an effect the other way counts as inactive or inconclusive; further: nearly all actives have a fitted effect of over 60% in size; further: potency means the concentration at half of the fitted maximal effect); settings: recombinant CYP2D6, luciferin-ME EGE luminescence; series mostly up to 11.4 µM
Cytochrome P450 2D6 (Homo sapiens), sequence (P10635 whole entry, looked up): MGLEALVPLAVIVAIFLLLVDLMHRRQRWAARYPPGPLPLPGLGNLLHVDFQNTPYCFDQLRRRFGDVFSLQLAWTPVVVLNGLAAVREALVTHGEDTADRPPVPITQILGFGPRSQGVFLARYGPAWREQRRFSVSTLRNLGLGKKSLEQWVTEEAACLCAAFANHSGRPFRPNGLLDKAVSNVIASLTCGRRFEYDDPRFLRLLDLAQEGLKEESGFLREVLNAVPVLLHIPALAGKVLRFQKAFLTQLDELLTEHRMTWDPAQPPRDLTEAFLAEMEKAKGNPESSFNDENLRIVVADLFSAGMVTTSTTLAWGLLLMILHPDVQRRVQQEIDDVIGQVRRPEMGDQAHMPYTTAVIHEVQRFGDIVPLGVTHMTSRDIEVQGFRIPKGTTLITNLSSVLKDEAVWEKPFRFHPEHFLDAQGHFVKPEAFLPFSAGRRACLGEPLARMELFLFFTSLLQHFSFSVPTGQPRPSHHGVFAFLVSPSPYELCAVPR
How it was run: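 Luminescent read-out of luciferin formed by 5 nM human CYP2D6 demethylating 30 uM Luciferin-ME EGE (Km level) over 60 min at room temperature after NADPH regeneration addition. Data normalized to full inhibition by 1.43 uM quinidine.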

[11] = biological target: Cytochrome P450 3A4 (Homo sapiens) (UniProt P08684); assay: qHTS Assay for Activators of Cytochrome P450 3A4 (AID 885; active means well fitted curve in the direction sought with a large enough effect; an effect the other way counts as inactive or inconclusive; further: nearly all actives have a fitted effect of over 65% in size); settings: recombinant CYP3A4, Luciferin-PPXE luminescence, 60 min; series mostly up to 11.4 µM
Cytochrome P450 3A4 (Homo sapiens), sequence (P08684 whole entry, looked up): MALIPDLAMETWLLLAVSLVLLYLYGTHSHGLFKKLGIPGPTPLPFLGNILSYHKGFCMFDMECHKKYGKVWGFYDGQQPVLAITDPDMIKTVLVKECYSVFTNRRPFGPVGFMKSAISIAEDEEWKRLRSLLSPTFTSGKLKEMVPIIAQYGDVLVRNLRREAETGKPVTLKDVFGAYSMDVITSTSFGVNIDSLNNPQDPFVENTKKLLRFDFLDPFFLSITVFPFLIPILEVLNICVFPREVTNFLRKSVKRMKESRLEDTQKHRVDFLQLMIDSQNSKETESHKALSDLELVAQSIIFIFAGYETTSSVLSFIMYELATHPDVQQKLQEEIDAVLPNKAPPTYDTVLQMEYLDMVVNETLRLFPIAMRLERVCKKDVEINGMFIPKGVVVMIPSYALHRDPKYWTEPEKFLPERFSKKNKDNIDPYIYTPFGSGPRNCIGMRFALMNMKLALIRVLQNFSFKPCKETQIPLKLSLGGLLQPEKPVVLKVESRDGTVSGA
How it was run: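 Activators are scored by enhanced luminescence from CYP3A4 conversion of luciferin-PPXE (25uM, equal to KM) to luciferin, after 60 min at RT with an NADPH-regenerating system.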

[12] = Confirmation and Secondary Assay for Modulators of Hemoglobin Beta Chain Splicing at IVS2 654 locus (AID 910; active means well fitted curve in the direction sought with a large enough effect; an effect the other way counts as inactive or inconclusive;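 further: per-well total GFP intensity by laser scanning cytometry after 2-day treatment; % of control where 0% means no effect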); settings: HeLa EGFP-654 splicing reporter, GFP fluorescence, 48 h; series mostly up to 38.3 µM
How it was run: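 HeLa cells stably carrying EGFP interrupted by mutant beta-globin IVS2-654 intron (CMV-driven) were treated with compound for 2 days at 37C; corrected splicing was scored as total peak GFP intensity per well (488 nm excitation, 500-520 nm emission).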

[13] = qHTS Assay for Identification of Small Molecule Agonists for Hypoxia Response Element Signaling Pathway (AID 914; active means well fitted activation curve with a large enough effect in the signal ratio, with a control signal flat, not every such curve was filed as active; the % refers to the signal ratio; further: % of control where 0% means no effect); settings: ME-180 (cervical carcinoma) HRE-bla reporter, beta-lactamase ratio, CoCl2, 17 h; activation: active compounds read high
How it was run: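 Compounds in a titration series were added to ME-180 reporter cells alongside an EC50 level of CoCl2. After 17 hours, beta-lactamase activity was read as the 460nm/530nm emission ratio of CCF4, giving AC50 values.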

[14] = Confirmation and Secondary Assay for Modulators of Hemoglobin Beta Chain Splicing at IVS2 705 locus (AID 930; active means well fitted curve in the direction sought with a large enough effect; an effect the other way counts as inactive or inconclusive;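 further: HeLa cells stably expressing the EGFP-705 splicing reporter; GFP fluorescence per well restored by corrected splicing of the IVS2-705 intron in EGFP; % of control where 0% means no effect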); settings: HeLa EGFP-705 splicing reporter, GFP fluorescence, 48 h; series mostly up to 38.3 µM
How it was run: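 Assay measures total GFP intensity per well in HeLa EGFP-705 cells after 2 days with compound; mis-splicing normally truncates EGFP, so fluorescence indicates corrected splicing.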

[15] = biological target: Cytochrome P450 2C19 (Homo sapiens) (UniProt P33261); assay: qHTS Assay for Inhibitors and Substrates of Cytochrome P450 2C19 (AID 899; active means well fitted curve in the direction sought with a large enough effect; an effect the other way counts as inactive or inconclusive; further: potency means the concentration at half of the fitted maximal effect; nearly all actives have a fitted effect of over 60% in size); settings: recombinant CYP2C19, luciferin-H EGE luminescence; series mostly up to 11.4 µM
Cytochrome P450 2C19 (Homo sapiens), sequence (P33261 whole entry, looked up): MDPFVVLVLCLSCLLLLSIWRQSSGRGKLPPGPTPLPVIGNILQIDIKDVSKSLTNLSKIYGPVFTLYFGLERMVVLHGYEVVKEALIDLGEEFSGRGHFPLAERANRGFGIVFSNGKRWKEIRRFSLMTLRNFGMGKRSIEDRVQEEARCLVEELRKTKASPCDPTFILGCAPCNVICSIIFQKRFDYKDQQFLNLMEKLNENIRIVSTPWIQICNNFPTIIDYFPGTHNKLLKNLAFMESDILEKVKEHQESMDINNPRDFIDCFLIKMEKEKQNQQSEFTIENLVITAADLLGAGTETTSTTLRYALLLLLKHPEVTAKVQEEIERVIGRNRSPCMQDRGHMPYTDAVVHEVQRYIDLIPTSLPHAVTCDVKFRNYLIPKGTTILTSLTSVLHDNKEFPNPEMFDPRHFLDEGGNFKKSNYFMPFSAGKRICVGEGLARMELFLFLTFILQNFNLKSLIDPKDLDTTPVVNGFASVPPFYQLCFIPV
How it was run: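 NADPH-dependent conversion of Luciferin-H EGE (10uM, at KM) by 5nM enzyme in 50mM KPO4, 60 min at 37C following 10 min compound preincubation. Stopped with luciferin detection buffer; luminescence read after 20 min.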

O=C(O)[C@@H](c1ccccc1)[C@@H](C(=O)O)c1ccccc1
inactive: Potency [1] > 11.4 µM | activity change, negative = inhibition [2] 3.89% | activity change, negative = inhibition [3] -12% [at 2.29 µM] | activity change, negative = inhibition [4] 6.48% | activity, negative = inhibition [5] -0.514% | Potency [6] > 46 µM | Potency [7] > 9.22 µM | Potency [8] | Potency [9] | Potency [10]

NS(=O)(=O)c1cc2c(cc1Cl)=NC(CCC(=O)O)=NS=2(=O)O
inactive: Potency [1] > 11.4 µM | activity change, negative = inhibition [2] -7.99% | Potency [3] | activity change, negative = inhibition [4] 7.52% | activity, negative = inhibition [5] 10.8% | Potency [6] > 46 µM | Potency [7] > 9.22 µM | Potency [8] | Potency [9] | Potency [10]

CN(C)C(=O)c1ccc(-c2nc(Nc3ccncc3)c3ccccc3n2)cc1
inactive: activity change, negative = inhibition [2] -14.2% | activity change, negative = inhibition [4] -7.95% | activity, negative = inhibition [5] -6.09% | Potency [6] > 46 µM | Potency [7] > 46 µM | Potency [8] | Potency [9] | Potency [11] | outcome [12] | activation [13] -8.23% | outcome [14]
active: Potency [1] 3.84 µM | Potency [3] 7.94 µM

CC(C)(CN)CN
inactive: Potency [1] > 11.4 µM | activity change, negative = inhibition [2] 0.738% | Potency [3] | activity change, negative = inhibition [4] 2.82% | activity, negative = inhibition [5] 0.176% | Potency [6] > 46 µM | Potency [7] > 9.22 µM | Potency [8] | Potency [9] | Potency [10]

O=C(O)NCC1CCCCC1 (tested in a mixture with another compound)
active: Potency [10] 3.98 µM
inactive: Potency [1] > 11.4 µM | activity change, negative = inhibition [2] 23.3% | Potency [3] | activity change, negative = inhibition [4] 22.8% | activity, negative = inhibition [5] -1.59% | Potency [6] > 46 µM | Potency [7] > 9.22 µM | Potency [8] | Potency [9]

O=C(O)C1(C(=O)O)CCN(S(=O)(=O)c2ccccc2)CC1
inactive: Potency [1] > 11.4 µM | activity change, negative = inhibition [2] -0.169% | activity change, negative = inhibition [3] 14% [at 2.29 µM] | activity change, negative = inhibition [4] 5.93% | activity, negative = inhibition [5] 11.9% | Potency [6] > 46 µM | Potency [7] > 9.22 µM | Potency [8] | Potency [9] | Potency [10]

Clc1ccc2c(N3CCC(CCC4CCN(c5ncnc6cc(Cl)ccc56)CC4)CC3)ncnc2c1
active: Potency [3] 3.16 µM | Potency [10] 0.794 µM
inactive: Potency [1] > 11.4 µM | activity change, negative = inhibition [2] 0.285% | activity change, negative = inhibition [4] 0.959% | activity, negative = inhibition [5] 0.136% | Potency [6] > 46 µM | Potency [7] > 9.22 µM | Potency [8] | Potency [9]

S=C1SCN(C2CCCCCCCCCCC2)CN1C1CCCCCCCCCCC1
inactive: Potency [1] > 11.4 µM | activity change, negative = inhibition [2] -6.27% | activity change, negative = inhibition [3] -14.7% [at 2.29 µM] | activity change, negative = inhibition [4] 6.16% | activity, negative = inhibition [5] -6.56% | Potency [6] > 46 µM | Potency [7] > 9.22 µM | Potency [8] | Potency [9] | Potency [11] | activation [13] 24.8%
active: Potency [15] 3.98 µM

CC(C)NC1(C(N)=O)CCN(Cc2ccccc2)CC1
inactive: Potency [1] > 11.4 µM | activity change, negative = inhibition [2] 0.245% | activity change, negative = inhibition [3] 7.6% [at 2.29 µM] | activity change, negative = inhibition [4] -10.3% | activity, negative = inhibition [5] -5.76% | Potency [6] > 46 µM | Potency [7] > 9.22 µM | Potency [8] | Potency [9]
active: Potency [10] 0.631 µM

CN=C(N)/N=C(\N)Nc1cc2ccccc2c2ccccc12
active: Potency [3] 0.251 µM | Potency [10] 1.58 µM
inactive: Potency [1] > 11.4 µM | activity change, negative = inhibition [2] -3.61% | activity change, negative = inhibition [4] 27.5% | activity, negative = inhibition [5] 12.7% | Potency [6] > 46 µM | Potency [7] > 9.22 µM | Potency [8] | Potency [9]

Cc1c(N2CCCC2)cc2c(c1NC(=O)c1ccccc1Cl)C(C)(C)CC2(C)C
active: Potency [15] 0.794 µM
inactive: Potency [1] > 11.4 µM | activity change, negative = inhibition [2] -3.93% | activity change, negative = inhibition [3] -13.1% [at 2.29 µM] | activity change, negative = inhibition [4] -10.2% | activity, negative = inhibition [5] -9.5% | Potency [6] > 46 µM | Potency [7] > 9.22 µM | Potency [8] | Potency [9] | Potency [11]

CN(C)c1ccc(-c2cc(NCc3ccccc3)ncn2)cc1
active: Potency [3] 1 µM
inactive: Potency [1] > 11.4 µM | activity change, negative = inhibition [2] -19.2% | activity change, negative = inhibition [4] 12.6% | activity, negative = inhibition [5] -7.24% | Potency [6] > 46 µM | Potency [7] > 46 µM | Potency [8] | Potency [9] | Potency [11] | outcome [12] | outcome [14]

Cc1cn([C@H]2C[C@H](O)[C@@H](COC(N)=O)O2)c(=O)[nH]c1=O
inactive: Potency [1] > 11.4 µM | activity change, negative = inhibition [2] 2.02% | activity change, negative = inhibition [3] -14.6% [at 2.29 µM] | activity change, negative = inhibition [4] 0.228% | activity, negative = inhibition [5] 6.97% | Potency [6] > 46 µM | Potency [7] > 9.22 µM | Potency [8] | Potency [9] | Potency [10]

CCOC(=S)SCC(=O)O
inactive: Potency [1] > 11.4 µM | activity change, negative = inhibition [2] 3.32% | Potency [3] | activity change, negative = inhibition [4] 9.65% | activity, negative = inhibition [5] 16.6% | Potency [6] > 46 µM | Potency [7] > 9.22 µM | Potency [8] | Potency [9] | Potency [10]
